Source: PubChem BioAssay (NCATS)
A number with no mark means an inactive call. Inconclusive results are not listed. Entries that show only a call come without a potency. Activity calls are given as the source filed them. The call rests on the fitted dose curve; in most records, active means well fitted curve in the direction sought with a large enough effect; inconclusive means small, poorly fitted or top-dose-only effect, or another doubt; inactive means no such curve, though single readings can be large; an effect the other way counts as inactive or inconclusive. Where a SMILES comes first, the peptide text is derived from it.

Key:
[1] = biological target: Glutathione peroxidase 1 (Homo sapiens) (UniProt P07203); assay: Primary qHTS Assay for Inhibitors of Recombinant Selenoprotein Glutathione Peroxidase 1 (GPX1) (AID 1845191); further: nearly all actives have a fitted effect of over 65% in size
How it was run: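 Recombinant GPX1 (10 nM final) was preincubated with compound for 30 min at room temperature, then reacted with 1 mM GSH, 0.5 mM CHP, 0.5 mM NADPH and 100 nM glutathione reductase; NADPH fluorescence (340/450 nm) was read at 0 and 15 min.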

[2] = biological target: Phospholipid hydroperoxide glutathione peroxidase GPX4 (Homo sapiens) (UniProt P36969); assay: Primary qHTS Assay for Inhibitors of Recombinant Selenoprotein Glutathione Peroxidase 4 (GPX4) (AID 1845192); further: nearly all actives have a fitted effect of over 65% in size; on activity change, negative = inhibition: series mostly up to about 50 µM
How it was run: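 GR-coupled readout: 100 nM GR, 1 mM GSH, 0.5 mM NADPH; NADPH fluorescence (ex 340/em 450 nm) read at t=0 and after 15 min RT. GPX4 200 nM, preincubated 30 min with compound; substrate 0.5 mM CHP.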

[3] = biological target: Luciferin 4-monooxygenase (Photinus pyralis) (UniProt P08659); assay: Primary firefly luciferase (FLuc) qHTS assay for identification of artifact compounds. (AID 1845220); further: nearly all actives have a fitted effect of over 60% in size; on activity change, negative = inhibition: series mostly up to about 54 µM
How it was run: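 Reaction readout was CCD-imaged luminescence, taken 5 min after adding 10 nM purified firefly enzyme to compound-treated wells holding 10 uM luciferin and ATP in pH 7.6 buffer.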

[4] = Primary fluorescence-based thiol-reactive (MSTI) qHTS assay for identification of artifact compounds. (AID 1845221); further: nearly all actives have a fitted effect of over 65% in size; further: potency means the concentration at half of the fitted maximal effect;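 on activity change, negative = thiol reactive: series mostly up to about 54 µM; thiol-reactive compounds lower the probe fluorescence signal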
How it was run: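 Reactivity toward the thiol probe MSTI (4 uM) is scored by fluorescence at Ex/Em 525/598 nm after 1 h at room temperature. Acetyl-MSTI and MSTI define the activity scale.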

[5] = tested on: Nanoluciferase (engineered Oplophorus gracilirostris luciferase); assay: Primary Nanoluciferase (NLuc) qHTS assay for identification of artifact compounds. (AID 1845222);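 further: NLuc secreted into diluted conditioned medium of S16 cells; series mostly up to about 54 µM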
How it was run: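 Concentration-response data were obtained by luminescence after 5 min with Nano-Glo substrate at 1:100. The enzyme was diluted S16 NLuc-expressing cell medium, preincubated with compound for 15 min at RT. Curves were fitted with a 4-parameter Hill model.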

[6] = Primary redox qHTS assay for identification of artifact compounds. (AID 1845223)
How it was run: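 Amplex Red (25 uM) and HRP (250 mU/mL) in HBSS, with compounds for 15 min, then 250 uM DTT for 30 min, room temperature, dark. Fluorescence 525/598 nm read; normalized to DMSO and 10 uM DA3003; Hill fit.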

Sequence of Phospholipid hydroperoxide glutathione peroxidase GPX4 (Homo sapiens) (P36969 whole entry, looked up): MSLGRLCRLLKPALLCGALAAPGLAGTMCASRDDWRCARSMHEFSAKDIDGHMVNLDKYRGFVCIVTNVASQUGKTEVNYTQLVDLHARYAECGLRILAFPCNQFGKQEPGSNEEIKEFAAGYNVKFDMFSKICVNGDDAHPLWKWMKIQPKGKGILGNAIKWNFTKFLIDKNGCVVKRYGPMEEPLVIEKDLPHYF
Sequence of Glutathione peroxidase 1 (Homo sapiens) (P07203 whole entry, looked up): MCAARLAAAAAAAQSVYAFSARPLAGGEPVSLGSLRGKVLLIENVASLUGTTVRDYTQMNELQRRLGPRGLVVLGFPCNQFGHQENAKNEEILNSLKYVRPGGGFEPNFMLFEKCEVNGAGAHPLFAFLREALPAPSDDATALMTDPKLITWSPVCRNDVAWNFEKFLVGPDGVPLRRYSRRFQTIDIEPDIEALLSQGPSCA

Row | SMILES | Potency [1] | Potency [2] | Potency [3] | Potency [4] | Potency [5] | Potency [6] | activity change, negative = inhibition [3] | activity change, negative = thiol reactive [4] | activity, negative = inhibition [5] | redox activity (% of DA3003) [6]
1 | COc1cc(O)cc(C)c1C(=O)O[C@H]1[C@@H](O)[C@@H](n2ccc(=O)[nH]c2=O)O[C@@H]1CO | inactive | inactive | inactive | inactive | inactive | inactive | – | – | – | –
2 | C=C(C(=O)O)[C@@H]1CC[C@H](C)[C@@H]2CC(=O)C(C)=C2C1 | inactive | inactive | inactive | 21.2 µM (active) | inactive | inactive | – | – | – | –
3 | CN1CCN(C(=O)c2cc3cc(Cl)ccc3[nH]2)CC1 | inactive | inactive | inactive | inactive | inactive | inactive | – | – | – | –
4 | COc1ccc(-n2c(SCC#N)nc3sc4c(c3c2=O)CCCC4)cc1 | inactive | inactive | inactive | inactive | inactive | inactive | – | – | – | –
5 | O=C(OC[C@H]1O[C@H](O[C@H]2CO[C@H](CO)[C@@H](O)[C@@H]2O)[C@H](O)[C@@H](O)[C@H]1O)c1ccccc1 | inactive | inactive | inactive | inactive | inactive | inactive | – | – | – | –
6 | CC1(C)CC2C(O)C3=C(CC(C)(O)C2C1)C(=O)OC3 (stereo unspecified) | inactive | inactive | inactive | inactive | inactive | inactive | – | – | – | –
7 | CC1(C)CCC[C@@]2(C)[C@H]1[C@H](O)C=C(CO)[C@]2(O)CO | inactive | inactive | inactive | inactive | inactive | inactive | – | – | – | –
8 | OCC1OC(Oc2cc(O)cc(/C=C/c3ccc(OC4OC(CO)C(O)C(O)C4O)cc3O)c2)C(O)C(O)C1O (stereo unspecified) | inactive | inactive | inactive | inactive | inactive | inactive | – | – | – | –
9 | C=C1C(=O)O[C@@H]2CC(C)=C([C@@H](C)CCCOC(C)=O)[C@@H](O)[C@H]12 | inactive | inactive | inactive | 16.5 µM (active) | inactive | inactive | – | – | – | –
10 | CC1=CC(=O)C2C(C)(C)CCC[C@]2(C)[C@H]1CC[C@H](C)CC(=O)O (stereo partly specified) | inactive | inactive | inactive | inactive | inactive | inactive | – | – | – | –
11 | C=C1CC[C@@H]2C(C)(C)CCC[C@@]2(C)[C@@H]1CC/C(=C/C(=O)OC)COC(C)=O | inactive | inactive | inactive | inactive | inactive | inactive | – | – | – | –
12 | COc1cc2c(cc1O)CC(O)(CO)C(CO)C2c1ccc(OC2OC(CO)C(O)C(O)C2O)c(OC)c1 (stereo unspecified) | inactive | inactive | inactive | 10.3 µM (active) | inactive | inactive | – | – | – | –
13 | C=C1C2CCC3C(CCC4[C@@]3(C)CCC[C@@]4(C)C(=O)O)(C2)[C@@H]1OC(=O)/C(C)=C\C (stereo partly specified) | inactive | inactive | inactive | inactive | inactive | inactive | – | – | – | –
14 | C=C1C2(C)CC3C4(C)C=CC(=O)OC(C)(C)C4CCC3(C)C1(C(=O)OC)C(=O)C(C)(O)C2=O (stereo unspecified) | inactive | inactive | inactive | inactive | inactive | inactive | – | – | – | –
15 | CC(C)N(CCCNC(=O)Nc1ccc(C(C)(C)C)cc1)C[C@H]1O[C@@H](n2ccc3c(N)ncnc32)[C@H](O)[C@@H]1O | inactive | inactive | inactive | inactive | inactive | inactive | – | – | – | –
16 | CC(=O)O[C@H]1C[C@@H](O)C(C)(C)C2C[C@@H](OC(C)=O)[C@@]3(C)C4=CCC(C(CO)CC(O)C5OC5(C)C)[C@]4(C)CCC3[C@]21C (stereo partly specified) | inactive | inactive | inactive | inactive | inactive | inactive | – | – | – | –
17 | CC1CCC2(NC1)OC1C(O)C3C4CCC5CC(O[C@@H]6O[C@H](CO)[C@@H](O)[C@H](O)[C@H]6O[C@@H]6O[C@@H](C)[C@H](O)[C@@H](O)[C@H]6O)CCC5(C)C4CCC3(C)C1C2C (stereo partly specified) | inactive | inactive | inactive | inactive | inactive | inactive | – | – | – | –
18 | C/C=C(/C)C(=O)O[C@@H]1C[C@@H](OC(=O)/C(C)=C\C)[C@@]2(C)C3C(=O)C=C(C)C2C3C1(C)C | inactive | inactive | inactive | inactive | inactive | inactive | – | – | – | –
19 | CSCC[C@H](NC(=O)[C@H](CO)NC(=O)[C@H](CCC(=O)O)NC(C)=O)C(=O)N[C@H](C=O)CC(=O)O (Ac-ESMD-aldehyde) | inactive | inactive | – | – | – | – | -5.86% [at 11.6 µM] | 10.4% [at 11.5 µM] | 3.03% [at 11.6 µM] | -1.61% [at 11.5 µM]
20 | CC1(C)C(=O)N2c3ccccc3C(O)(CC(C(=O)O)n3cnc4ccccc4c3=O)C2N1O (stereo unspecified) | inactive | inactive | inactive | inactive | inactive | inactive | – | – | – | –
21 | C=C(COC(=O)C(C)C)C1Oc2cc(C(C)=O)ccc2C1OC(=O)C(C)C (stereo unspecified) | inactive | inactive | inactive | inactive | inactive | inactive | – | – | – | –

Row | SMILES | Potency [1] | Potency [2] | Potency [3] | Potency [4] | Potency [5] | Potency [6] | activity change, negative = inhibition [3] | activity change, negative = thiol reactive [4] | activity, negative = inhibition [5] | redox activity (% of DA3003) [6]
22 | CC(NC(=O)[C@H](Cc1ccccc1)NC(=O)OCc1ccccc1)C(=O)CF (stereo partly specified) | inactive | inactive | inactive | inactive | inactive | inactive | – | – | – | –
23 | CC1=CCC2C(C)(C)CCCC2(C)C1CC12OC1C(O)C(CO)=CC2O (stereo unspecified) | inactive | inactive | inactive | inactive | inactive | inactive | – | – | – | –
24 | CC(C)c1ccc2c(c1)C(O)CC1C(C)(CO)CCCC21C (stereo unspecified) | inactive | inactive | inactive | inactive | inactive | inactive | – | – | – | –
25 | CCC(C)C(=O)O[C@H]1C[C@](C)(O)[C@]23OC(C)(C)[C@H](C[C@H](OC(=O)c4ccccc4)[C@]2(COC(C)=O)[C@H]1OC(=O)C(C)CC)[C@H]3OC(C)=O (stereo partly specified) | inactive | inactive | inactive | inactive | inactive | inactive | – | – | – | –
26 | N#Cc1ccc(C2CCCc3cncn32)cc1 (stereo unspecified) | inactive | inactive | inactive | inactive | inactive | inactive | – | – | – | –
27 | C[C@@H]1CC[C@]2(C(=O)O)CC[C@]3(C)C(=CCC4[C@@]5(C)C[C@@H](O)[C@H](O)[C@@](C)(CO)C5CC[C@]43C)C2[C@H]1C (stereo partly specified) | inactive | inactive | inactive | inactive | inactive | inactive | – | – | – | –
28 | CC1(C)CC[C@]2(C(=O)O)[C@H](O)C[C@]3(C)C(=CCC4[C@@]5(C)CC[C@H](O[C@@H]6OC[C@@H](O)[C@H](O)[C@H]6O)[C@@](C)(C(=O)O)C5CC[C@]43C)[C@@H]2C1 (stereo partly specified) | inactive | inactive | inactive | inactive | inactive | inactive | – | – | – | –
29 | C=C(C(=O)O)[C@@H]1CC[C@@]2(C)CC[C@@H](O)C(=C)C2C1 (stereo partly specified) | inactive | inactive | inactive | 23.8 µM (active) | inactive | inactive | – | – | – | –
30 | CC(=O)O[C@@]1(C)[C@@H]2CC(=C(C)C)C(=O)C[C@@]2(C)CC[C@H]1OC(=O)C1(C)OC1C (stereo partly specified) | inactive | inactive | inactive | inactive | inactive | inactive | – | – | – | –
31 | Cc1cc(O[C@@H]2O[C@H](COC(=O)CC(=O)O)[C@@H](O)[C@H](O)[C@H]2O)c(C(C)C)cc1O | inactive | inactive | inactive | 5.19 µM (active) | inactive | inactive | – | – | – | –
32 | COc1cc(OC)cc(-c2ccc3c(-c4ccc(F)cc4)[nH]nc3n2)c1 | inactive | inactive | inactive | inactive | inactive | inactive | – | – | – | –
33 | CC(=O)OC[C@]12[C@H](OC(C)=O)[C@H](OC(=O)c3ccccc3)[C@@H]3[C@@H](OC(C)=O)[C@]1(OC3(C)C)[C@H](C)C[C@H](OC(=O)c1ccccc1)[C@@H]2OC(=O)c1ccccc1 | inactive | inactive | inactive | inactive | inactive | inactive | – | – | – | –
34 | CC1=C2CC(=O)C(C)CC/C=C(\C)CC2(O)OC1=O (stereo unspecified) | inactive | inactive | inactive | inactive | inactive | inactive | – | – | – | –
35 | C/C=C(\C)C(=O)OC1C(C)C2(O)C3C=C(C)C(=O)C3CC(CO)=CC2C2C(C)(C)C12OC(C)=O (stereo unspecified) | inactive | inactive | inactive | inactive | inactive | inactive | – | – | – | –
36 | O=C(/C=C/c1ccc(O)cc1)OC[C@@]1(O)C=C[C@@H]2C(C(=O)O)=CO[C@@H](O[C@@H]3O[C@H](CO)[C@@H](O)[C@H](O)[C@H]3O)[C@@H]21 | inactive | inactive | inactive | 5.19 µM (active) | inactive | inactive | – | – | – | –
37 | CC1=CC(=O)CC(C)(C)[C@@]1(O)/C=C/C(C)O[C@@H]1O[C@H](CO)[C@@H](O)[C@H](O)[C@H]1O (stereo partly specified) | inactive | inactive | inactive | inactive | inactive | inactive | – | – | – | –
38 | O=C(OCC(O)CO[C@@H]1O[C@H](C(=O)O)[C@@H](O)[C@H](O)[C@H]1O)c1ccccc1 (stereo partly specified) | inactive | inactive | inactive | 6.56 µM (active) | inactive | inactive | – | – | – | –
39 | Cc1cc(CO)c(O)c(C(=O)CC2CC(=O)NC(=O)C2)c1 | inactive | inactive | inactive | inactive | inactive | inactive | – | – | – | –
40 | COC(=O)C1=COC(OC2OC(CO)C(O)C(O)C2O)C2C(COC(=O)/C=C/c3ccc(O)c(O)c3)C(O)C(O)C12 (stereo unspecified) | inactive | inactive | inactive | 2.51 µM (active) | inactive | inactive | – | – | – | –
41 | CC1CCC2(C(=O)OC3OC(CO)C(O)C(O)C3O)CCC3(C)C(=CCC4C5(C)CCC(O)C(C)(CO)C5CCC43C)C2C1(C)O (stereo unspecified) | inactive | inactive | inactive | inactive | inactive | inactive | – | – | – | –
